Our source for the growth values is PubChem BioAssay (NCI).

Among the test systems are HCT-15 colon; HT29 colon; SNB-75 CNS; SNB-19 CNS; U251 CNS; PC-3 prostate; SK-MEL-5 melanoma; UACC-62 melanoma; LOX IMVI melanoma; SK-MEL-28 melanoma.
What all share (experiment): NCI-60 one-dose screen, 48 h (100 = growth as untreated, 0 = no growth, -100 = all killed)
Settings in all cases: 10 µM unless noted

About 83,000 compounds went through this panel and 20% of them were active in at least one assay; those are over-represented in the sample as a whole.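 Cell lines were cultured in 96-well plates, exposed to a single compound concentration, and assessed for percent growth 48 hours later.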 Unmarked numbers belong to inactive results. Activity calls are given as the source filed them. The calls were made as follows: active = growth percent below 10; inactive = the rest.

For `COC(=O)[C@@H](C)C[C@H](Cc1ccccc1)NC(=O)c1nc([C@@H](C[C@H](C(C)C)N(C)C(=O)[C@@H](NC(=O)[C@H]2CCCN2C)C(C)C)OC(C)=O)sc1C`, the growth is 13.4% in the experiment with HCT-15 colon; 2.1% (active) with HT29 colon; 51.2% with SNB-75 CNS; 42% with SNB-19 CNS; 5.39% (active) with U251 CNS; 17.2% in the experiment with PC-3 prostate. Besides, the growth is -20.7% (active) in the experiment on SK-MEL-5 melanoma, 46.6% in the experiment with UACC-62 melanoma, 25.6% in the experiment on LOX IMVI melanoma and 65.6% with SK-MEL-28 melanoma.

Consider `CSc1nc(Cl)cc(N2CC2)n1`, for which the growth was 100% in the experiment with HCT-15 colon; 112% with HT29 colon; 110% in the experiment with SNB-75 CNS; 108% in the experiment with SNB-19 CNS; 110% in the experiment on U251 CNS; 92.5% in the experiment on PC-3 prostate. In addition, the growth is 105% with SK-MEL-5 melanoma, 97.9% in the experiment on UACC-62 melanoma, 111% with LOX IMVI melanoma and 121% with SK-MEL-28 melanoma.

`CN1CCCCC1C(C)(O)c1ccccc1` (stereo not given): the growth was 100% in the experiment on HCT-15 colon; 93.4% in the experiment with HT29 colon; 93% in the experiment with SNB-75 CNS; 107% with SNB-19 CNS; 101% with U251 CNS; 82.1% in the experiment with PC-3 prostate. Also, the growth is 104% in the experiment on SK-MEL-5 melanoma, 104% in the experiment with UACC-62 melanoma, 99% in the experiment with LOX IMVI melanoma and 105% in the experiment on SK-MEL-28 melanoma.

`COc1cccc2c1c(C(=O)C(=O)Nc1cc(C)no1)cn2Cc1ccc(F)cc1`: the growth was 29.5% in the experiment with HCT-15 colon; 24.8% in the experiment with HT29 colon; 53.6% in the experiment on SNB-75 CNS; 66% in the experiment with SNB-19 CNS; 51.7% with U251 CNS; 62.5% in the experiment with PC-3 prostate. In addition, the growth in the experiment on SK-MEL-5 melanoma was 36.3%; in the experiment on UACC-62 melanoma, 38.7%; in the experiment with LOX IMVI melanoma it was 56.1%; in the experiment on SK-MEL-28 melanoma it was 68.3%.

In the case of `O=C1OCCC1Br` (stereo not given), the growth with HCT-15 colon is 98.7%; with HT29 colon, 97.3%; in the experiment with SNB-75 CNS, 89.9%; in the experiment with SNB-19 CNS, 104%; in the experiment with U251 CNS it was 92.2%; with PC-3 prostate it was 99.5%. The growth was 103% with SK-MEL-5 melanoma, 103% in the experiment with UACC-62 melanoma, 97.4% in the experiment on LOX IMVI melanoma and 99.5% in the experiment with SK-MEL-28 melanoma.

For `Nc1c(F)cc(-c2nc3cc(F)ccc3[se]2)cc1Br`, the growth with HCT-15 colon was 18.5%; with HT29 colon, 5.05% (active); with SNB-75 CNS, 73.4%; in the experiment on SNB-19 CNS, 94.5%; with U251 CNS, 87.5%; in the experiment with PC-3 prostate it was 66.4%. Besides, the growth is 50% in the experiment on SK-MEL-5 melanoma, 47.5% with UACC-62 melanoma, 90.1% with LOX IMVI melanoma and 106% with SK-MEL-28 melanoma.

For `Cn1cc(C2=C(c3cn(C4CCN(Cc5ccccn5)CC4)c4ccccc34)C(=O)NC2=O)c2ccccc21`, the growth in the experiment with HCT-15 colon was 85.9%; in the experiment with HT29 colon, 14.3%; in the experiment with SNB-75 CNS, 57.8%; in the experiment with SNB-19 CNS, 101%; with U251 CNS, 88.4%; with PC-3 prostate, 92.2%. In addition, the growth in the experiment with SK-MEL-5 melanoma is 69.2%; in the experiment on UACC-62 melanoma, 13.7%; in the experiment with LOX IMVI melanoma, 48.5%; with SK-MEL-28 melanoma it was 18.7%.

On to `ClCCN(CCCl)Cc1ccc(Nc2ccnc3cc(Cl)ccc23)cc1`, for which the growth was 48.2% in the experiment on HCT-15 colon; 10.2% with HT29 colon; 45.1% in the experiment with SNB-75 CNS; 60.8% in the experiment with SNB-19 CNS; 22.4% with U251 CNS; 47.3% in the experiment with PC-3 prostate. Also, the growth in the experiment on SK-MEL-5 melanoma was 54.2%; in the experiment with UACC-62 melanoma it was 26.8%; with LOX IMVI melanoma it was 20.1%; in the experiment on SK-MEL-28 melanoma, 67.1%.

Consider `COC(=O)[C@@H](C)C[C@H](Cc1ccccc1)NC(=O)c1csc([C@@H](C[C@H](C(C)C)N(C)C(=O)[C@H](C)NC(=O)[C@H]2CCCN2C)OC(C)=O)n1`, for which the growth is 57.7% in the experiment on HCT-15 colon; 11.5% with HT29 colon; 30.7% in the experiment with SNB-75 CNS; 51% in the experiment with SNB-19 CNS; 24.8% with U251 CNS; 36.4% in the experiment with PC-3 prostate. For the same compound, the growth is 22.3% in the experiment on SK-MEL-5 melanoma, 45.6% with UACC-62 melanoma, 38.4% with LOX IMVI melanoma and 70.1% with SK-MEL-28 melanoma.

Consider `COC(=O)[C@@H](C)C[C@H](Cc1ccccc1)NC(=O)c1csc([C@@H](C[C@H](C(C)C)N(C)C(=O)C2(NC(=O)[C@H]3CCCCN3C)CC2)OC(C)=O)n1`, for which the growth was 20.5% with HCT-15 colon; 9.71% (active) in the experiment with HT29 colon; 26.5% in the experiment with SNB-75 CNS; 68.2% in the experiment with SNB-19 CNS; 4.91% (active) in the experiment on U251 CNS; 12.3% with PC-3 prostate. For the same compound, the growth in the experiment with SK-MEL-5 melanoma was -40.2% (active); in the experiment on UACC-62 melanoma, 41.1%; in the experiment with LOX IMVI melanoma it was 3.04% (active); with SK-MEL-28 melanoma, 58.7%.

`N#CCCNc1ccccc1`: the growth in the experiment with HCT-15 colon was 111%; in the experiment with HT29 colon it was 108%; with SNB-75 CNS, 88.6%; with SNB-19 CNS it was 116%; with U251 CNS, 103%; in the experiment with PC-3 prostate, 96.9%. For the same compound, the growth is 107% in the experiment with SK-MEL-5 melanoma, 117% in the experiment with UACC-62 melanoma, 106% with LOX IMVI melanoma and 99.8% in the experiment with SK-MEL-28 melanoma.

Turning to `COC(=O)[C@@H](C)C[C@H](Cc1ccccc1)NC(=O)c1csc([C@@H](C[C@H](C(C)C)N(C)C(=O)[C@H](C)NC(=O)[C@H]2CCCCN2C)OC(C)=O)n1`, the growth in the experiment on HCT-15 colon is 45.4%; in the experiment on HT29 colon it was 9.42% (active); in the experiment with SNB-75 CNS, 18.1%; in the experiment with SNB-19 CNS, 27.7%; in the experiment on U251 CNS it was 10.8%; in the experiment with PC-3 prostate, 19.6%. Moreover, the growth was 19.3% with SK-MEL-5 melanoma, 28.4% in the experiment on UACC-62 melanoma, 39.8% in the experiment with LOX IMVI melanoma and 58.1% in the experiment with SK-MEL-28 melanoma.
